Compounds with a hit are over-represented: about 3.5% of the library has one in this group of screens.
BoNT A protease = inhibitors of Botulinum neurotoxin A light chain protease | multiplex microsphere protease substrate cleavage, flow cytometry | inhibition, % at 10 µM | 360,000 compounds, 0.17% hits | AID 588499
Anthrax LF prot = inhibitors of Bacillus anthracis lethal factor protease. P15917. multiplex microsphere protease cleavage assay, LF. inhibition, % at 10 µM. 360,000 compounds, 0.12% hits. AID 588501
Autofluor counter = flagged as autofluorescent in microsphere protease counterscreen; compound autofluorescence counterscreen, microsphere flow cytometry; active compounds read high; 360,000 compounds, 3.1% hits; fluorescence intensity (test concentration not listed); in the data active means fluorescence intensity above about 16000; inconclusive means no clear call, values can overlap the other calls
BoNT F protease = inhibitors of Botulinum neurotoxin F light chain protease; Multiplex microsphere protease cleavage assay, flow cytometry; inhibition, % at 10 µM; 360,000 compounds, 0.22% hits; AID 588497; in the data active means inhibition above about 35%, passing the limit was not always enough; inconclusive means no clear call, values can overlap the other calls
Large screens that a line does not name were inactive. Unless noted, no stated cut-off is given here; in the data, active means inhibition above about 30%; inconclusive means no clear call, values can overlap the other calls; inactive means below that.

O=C(CNCC1CCCO1)Nc1ccccc1N1CCOCC1 (stereo not drawn)	Autofluor counter 22897
CCCCN(CCCC)CCCNC(=O)CC1Oc2ccc(C)cc2NC1=O (stereo not drawn)	Autofluor counter 23832
CCN1C(=O)[C@@H]2[C@@H](c3ccc(-c4ccc(F)cc4)cc3)N3CCCC[C@@]3(C(=O)OC)[C@@H]2C1=O	none
Cc1ccc(C(=O)COC(=O)C2C3C=CC(C3)C2C(=O)OCC(=O)c2ccc(C)c(C)c2)cc1C (stereo not drawn)	BoNT A protease inconclusive, Autofluor counter 22921
COc1ccccc1NC(=O)CSc1ncn(-c2ccccc2)n1	BoNT A protease inconclusive, Autofluor counter 20548
COC(=O)c1ccccc1NC(=O)C1CC(c2ccc(F)cc2)=NO1 (stereo not drawn)	Autofluor counter 16511
Cc1ccc(-c2cn3cccnc3n2)cc1NC(=O)c1c(-c2ccccc2Cl)noc1C	none
CC(OC(=O)c1cccc(-n2cnnn2)c1)C(=O)Nc1ccc(F)cc1Cl (stereo not drawn)	none
O=C(COc1cc(Cl)ccc1Cl)Nc1ccc2[nH]c(=O)[nH]c2c1	none
COc1ccc(NC(=O)N2CCCC2)cc1OC	none
Cc1noc(C)c1C(=O)OCC(=O)c1c[nH]c2ccccc12	BoNT A protease 47, Anthrax LF prot 53
CC(C)NC(=S)N/N=C1\CCCCC1C1CCCCC1 (stereo not drawn)	BoNT A protease inconclusive, Autofluor counter 22179
O=C(Nc1ccccc1)C1CCN(S(=O)(=O)c2cccs2)CC1	none
COC(=O)c1ccccc1CON1C(=O)C(C)(C)N(OCc2ccccc2C(=O)OC)C(=O)C1(C)C	Autofluor counter 16139
COc1ccc(CN2CCNC(=O)C2CC(=O)N2CCCN(C(C)=O)CC2)c(OC)c1 (stereo not drawn)	none
O=C(Nc1ccccc1)N1CCn2c1nc1ccccc12	none
O=C(NC1CCCCCC1)c1ccc(CS(=O)Cc2cccc(Cl)c2)o1 (stereo not drawn)	none
O=C(NCCOc1nc(N2CCOCC2)nc(N2CCOCC2)n1)Nc1ccc(Cl)cc1	none
CSCCC(NS(=O)(=O)c1ccc(C)cc1)C(=O)NC1CCCCCC1 (stereo not drawn)	none
CC1(C)CC(NC(=O)c2ccc(F)cc2)CC(C)(C)N1	none
COc1ccc(S(=O)(=O)Nc2cc(C(=O)NCCC(C)C)ccc2N2CCOCC2)cc1	Autofluor counter 23444
CC(C)(C)NCC(O)COc1cccc2c1CCC(=O)N2 (stereo not drawn)	none
CC(Oc1ccc(Cl)cc1Cl)C(=O)OCC(=O)c1c(N)n(C)c(=O)n(C)c1=O (stereo not drawn)	none
Cc1ccc(S(=O)(=O)N2CCC(C(=O)N3CCC[C@H]3C(=O)NC3CCS(=O)(=O)C3)CC2)cc1 (stereo partly drawn)	BoNT A protease inconclusive, Autofluor counter 23712
NCC12CC3CC(C1)CC(CN)(C3)C2	Autofluor counter 23074
COc1ccc(NC(=O)C(C)N2c3cccc4cccc(c34)S2(=O)=O)cc1OC (stereo not drawn)	none
O=C(NNC(=S)Nc1ccccc1)c1cccs1	none
COc1ccc(/C(O)=C/C(=O)C(=O)Nc2c(C)n(C)n(-c3ccccc3)c2=O)cc1	Autofluor counter 21666
Clc1ccc(-n2c(SCc3nc4ccccc4[nH]3)nnc2-c2ccncc2)cc1	Autofluor counter 21021
CCn1c(SCC(=O)Nc2ccc(C(C)=O)cc2)nc2nc3c(cc2c1=O)CCCC3	BoNT A protease inconclusive, Autofluor counter 23239
CC1(C)Cc2nc(Cl)c(C#N)cc2CO1	none
COc1ccc(CNC(=O)[C@H](C)NC(=O)C2CCN(S(=O)(=O)c3ccc(C)cc3)CC2)cc1	BoNT A protease inconclusive, Autofluor counter 18265
O=S(=O)(CCSc1ccccn1)c1nc2ccccc2s1	Autofluor counter 23137
CCn1cc(S(=O)(=O)Nc2cc(C)ccc2F)cn1	none
COc1ccc(-c2cc3c(c4c2ccn4C)C2CCC3O2)cc1OC (stereo not drawn)	none
Cc1noc(C)c1S(=O)(=O)Nc1ccc2c(c1)C(=O)N([C@H](C)CO)C[C@H](C)[C@@H](CN(C)C(=O)Nc1ccc3c(c1)OCO3)O2	none
Cn1c(SCC(=O)N/N=C/C=C\c2ccco2)nc2ccccc21	Autofluor counter 22987
Cc1ccc(N=Cc2nc(/C=C/c3cccc([N+](=O)[O-])c3)oc2O)cc1	BoNT A protease inconclusive, Autofluor counter 22530
FC(F)(F)c1cc(Nc2ccccc2)nc(-c2ccccn2)n1	none
COc1cc(C(=O)N2CC(C)OC(C)C2)c([N+](=O)[O-])cc1OC (stereo not drawn)	Autofluor counter 18981
COc1ccc(-c2noc(CN3CCCCC3)n2)cc1OC	Autofluor counter 21443
CCOC(=O)C1=C(O)CSC1=Nc1ccc(Cl)cc1	Autofluor counter 16689
COc1ccc(C)cc1S(=O)(=O)N1CC(C)OC(C)C1 (stereo not drawn)	none
Cc1nnc(SCC(=O)N2c3ccccc3Sc3ccccc32)n1N	none
N#Cc1c(=O)c2nc(NCc3ccccc3)ncc2n2ccccc12	Autofluor counter 23674
CCn1cc(Cl)c(C(=O)N2N=C3/C(=C/c4cccs4)CCCC3C2c2cccs2)n1 (stereo not drawn)	Autofluor counter 23292
Cn1c(=O)c2c(nc(N3CCC(C(N)=O)CC3)n2CCSc2nc3ccccc3s2)n(C)c1=O	none
Cc1cc(C)c(C#N)c(SCC(=O)c2cccs2)n1	BoNT A protease inconclusive, Autofluor counter 22840
O=C(N1CCOCC1)N1[C@H](COCc2ccccc2)C=CS1(=O)=O	none
COc1cccc(CNC(=O)CN2C(=O)COc3ccc(S(=O)(=O)N4CCC(C)CC4)cc32)c1	none
CCOc1cc(CNCCc2ccc(S(N)(=O)=O)cc2)ccc1OCc1ccccc1	Autofluor counter 22507
O=C(CN1CCN(S(=O)(=O)c2ccccc2F)CC1)Nc1ccnn1C1CCCC1	none
COc1cc(OC)c(C2CC(=O)N3CN(c4ccccc4)CSC3=C2C#N)cc1OC (stereo not drawn)	BoNT A protease inconclusive, Autofluor counter 20460
CC1(c2nnc(-c3cccc(Cl)c3)o2)CC(c2ccc(OC(F)(F)F)cc2)=NO1 (stereo not drawn)	none
Cc1ccccc1N=C1C(=O)Nc2ccccc21	none
Cc1cc(Cl)ccc1Oc1nc(-c2ccc(F)cc2)ccc1C#N	BoNT A protease inconclusive, Autofluor counter 22004
CCOC(=O)C1CCN(Cc2ccc(F)c(Br)c2)CC1	BoNT A protease inconclusive, Autofluor counter 20738
c1ccc2c(c1)oc1c(Nc3ccc4c(c3)OCCO4)ncnc12	Autofluor counter 19956
CCOC(=O)c1nn(-c2ccccc2)c(=O)cc1SC(C)CC (stereo not drawn)	Autofluor counter 23432
CCOc1ccc(NC(=O)NC2CCCCCCC2)cc1	none
COc1ccc(CNC(=O)C2CCN(C(=O)[C@@H]3Cc4ccccc4CN3)CC2)cc1	none
COc1ccc(C(=O)N(C)CCCC2CCCC2)cc1OC1CCN(C(C)C)CC1	none
CCc1nnc(NC(=O)C2CCN(c3nc(C)cc(C)n3)CC2)s1	Autofluor counter 24756
CC1=C(C(=O)N2CCC3(CC2)OCCO3)C2(CCC(C)CC2)OC1=O (stereo not drawn)	BoNT A protease inconclusive, Autofluor counter 21647
COc1ccc(C(=O)Nn2cc3c(c2-c2ccccc2)c(=O)n(C)c(=O)n3C)cc1	Autofluor counter 20615
COc1ccc2[nH]c(=O)c(C(c3nnnn3C3CCCC3)N(C)C3CCCCC3)cc2c1 (stereo not drawn)	BoNT A protease inconclusive, Autofluor counter 24246
CC1=CC(c2ccc(Cl)cc2)n2nc(NS(=O)(=O)c3ccc(C)cc3)nc2N1 (stereo not drawn)	Autofluor counter 23033

Compound activity as filed in PubChem.
